Consider 23 sequences from the OligoGym collection.
Note: reference of the scale not given here.

This assay concerns the target KLF9. The assay is described as follows: pooled miR-30 sensor sort-seq; sequence = guide strand. To be noted: shRNA.
Sequence TTCTGTAATTGTAACTACCAAA came in with a sensor-assay potency score (higher = more potent) of -0.904.
Next, TTAATCTCAAAAGTTAACGTGA: 0.201.
For TTCACCTGTATGCACTCTGTAA the value was -0.85; for TTCTGTACTTAGTGTAACCTTT, -0.287; for TTAGTGTTCAATGAACTCTAGT, -0.32.
For TTGTCTTTCACTGACTTTGCTT the value was -0.214; for TTTATATCCATCTAAGTGCTTG, -0.361.
Sequence TAAACAAAAATTACTATCCTGC had a sensor-assay potency score (higher = more potent) of 0.0439.
Next, TTTAGATGACAGATCATGCTGG: 0.459; TTCAGGTCCAACAAGCTCTTGG: -0.253; TATCTTGATATAGTAAATCTAA: -0.625.
TTCTTTCTTTTTAAACACCTGC yielded a sensor-assay potency score (higher = more potent) of -0.453.
Next, TAACTTATTCATCCTCTGCATT: -0.919; TCTACATAACTCTTGCACCTGA: -0.302; TTAAACAGTTGTAAAGATCAGT: -0.0225.
Next, TTAAACACCTGCAATAGTCTTT: 0.257; TTCGATCGCTTGATCATGCTGG: 0.623.
For TAGTAGTCCTATTTGAACCATA the value was -0.845.
As for TTGCAAAACACTACCCTCCTTC, the sensor-assay potency score (higher = more potent) was -0.0123.
For TACAGTGTTACAGATCATCTGA the value was 0.728.
Next, TTTCTCGTGAGAAAACACTTTC: -0.637; TTACAAGTTAGCAAGTTGCTAG: -0.0943; TTGATCTTAGGCTACAATGTGC: -0.659.
